# The supplement of paper PMC10732440
# ± gives the standard deviation of the averaged measurements.
# Tested on: Caenorhabditis elegans N2 infected with Nematocida parisii ERTm1
# Test: progeny production relative to DMSO uninfected control; higher = more progeny despite microsporidia infection (inhibition of infection with low host toxicity)
# Conditions: infection time 6 days
# Summary of the method: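 In 96-well plates holding K-medium, E. coli OP50 and 15,000 N. parisii spores/μL, 100 wild-type C. elegans L1 larvae per well were exposed to compound at 100 μM or 40 μM in 1% DMSO for 6 days with shaking at 21°C. Worms were then stained with Rose Bengal, scanned and counted with WorMachine, with three runs per compound and dose. Each value is progeny production as a percentage of the spore-free vehicle condition, averaged over replicates.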
SMILES,progeny production (40 µM) [%],progeny production (100 µM) [%]
Cc1ccc(N2CCC(CCOc3ccc(S(C)(=O)=O)cc3)CC2)nn1,4.13 ± 1,11.1 ± 10
CCC[C@@H]1C[C@@H](C(=O)N[C@@H]([C@H]2O[C@H](SC)[C@H](O)[C@@H](O)[C@H]2O)[C@H](C)Cl)N(C)C1,6.74 ± 4.3,7.36 ± 5.1
COc1cc(Cc2cnc(N)nc2N)cc(OC)c1OC,1.91 ± 0.77,16.3 ± 11
O=C(Nc1ccc(-c2ccccc2)cc1)C1=C(O)C(Cc2ccccc2)OC1=O (stereo not given),5.44 ± 3.9,6.02 ± 4.2
O=[N+]([O-])c1ccc2c(CCc3c[nH]c4ccccc34)c[nH]c2c1,8.93 ± 1.7,35.7 ± 12
CC(C)Nc1nc2cc(Cl)c(Cl)cc2n1[C@H]1O[C@@H](CO)[C@H](O)[C@@H]1O,3.85 ± 0.59,9.08 ± 2.1
O=C(O)c1cc(-c2ccc(Br)cc2)nc2ccc(Cl)cc12,4.63 ± 0.086,11.3 ± 3.5
CC(C)(C)NC(=O)[C@@H]1C[C@@H]2CCCC[C@@H]2CN1C[C@@H](O)[C@H](Cc1ccccc1)NC(=O)[C@H](CC(N)=O)NC(=O)c1ccc2ccccc2n1,6.54 ± 4.7,6.35 ± 4.1
Cc1nc2ccc(Cl)cc2c(-c2ccccc2)c1CC(=O)O,6.84 ± 5.6,13.8 ± 12
OCCC#Cc1nc(-c2ccc(F)cc2)c(-c2ccncc2)n1CCCc1ccccc1,5.08 ± 0.6,16.6 ± 12
CC1(C)Cc2c(C#N)c(SCCc3ccccc3)nc(N3CCOCC3)c2CO1,3.65 ± 0.7,18.8 ± 15
COc1ccc2c(c1OC)C(=O)OC2C1c2c(cc3c(c2OC)OCO3)CCN1C (stereo not given),5.88 ± 3.7,14.7 ± 9.2
CCOC(=O)/C=C/[C@H](C[C@@H]1CCNC1=O)NC(=O)[C@@H](CC(=O)[C@@H](NC(=O)c1cc(C)on1)C(C)C)Cc1ccc(F)cc1,3.79 ± 1.2,8.56 ± 4.7
O[C@@](Cn1cnnn1)(c1ccc(F)cc1F)C(F)(F)c1ccc(-c2ccc(OCC(F)(F)F)cc2)cn1,3.9 ± 1.3,11.8 ± 2.2
NC[C@H]1O[C@H](O[C@H]2[C@H](O)[C@@H](O[C@H]3O[C@H](CO)[C@@H](O)[C@H](N)[C@H]3O)[C@H](N)C[C@@H]2N)[C@H](N)C[C@@H]1O,6.6 ± 2.4,11.7 ± 16
COc1cccc(N2CCN(C3=Nc4c(F)cccc4[C@H](CC(=O)O)N3c3cc(C(F)(F)F)ccc3OC)CC2)c1,6.01 ± 2.9,14.7 ± 7.5
NC(=O)c1[nH]c2ccc(S(N)(=O)=O)cc2c1-c1ccccc1,4.85 ± 2.6,6.59 ± 2.8
Cc1onc(-c2ccccc2Cl)c1C(=O)N[C@@H]1C(=O)N2[C@@H]1SC(C)(C)[C@@H]2C(=O)O,2.76 ± 1.9,19.1 ± 12

SMILES,progeny production (40 µM) [%],progeny production (100 µM) [%]
COc1ccc(CNC(=O)C(NS(=O)(=O)c2ccc3nc(C)sc3c2)C(C)C)cc1 (stereo not given),4.14 ± 1.6,6.87 ± 4
COc1cc2c(O)c3c(c(-c4ccc5c(c4)OCO5)c2cc1OC)C(=O)OC3,4.37 ± 1.7,3.64 ± 3.2
O=C(NO)C1(CS(=O)(=O)c2ccc(Oc3ccc(Cl)cc3)cc2)CCOCC1,5.79 ± 0.11,7.72 ± 4.5
O=C(O)c1sccc1S(=O)(=O)n1ccc2cc(Br)ccc21,5.86 ± 1.6,8.33 ± 1.2
O=C(NC(=O)N1CCCc2ccccc21)c1ccc(Cl)cc1Cl,3.48 ± 1.1,19.2 ± 21
O=C(c1ccc(F)cc1)N1CCN2C(=O)c3ccccc3C12c1ccccc1 (stereo not given),2.5 ± 1.4,7.13 ± 5
N[C@@H]1CN(c2c(F)cc3c(=O)c(C(=O)O)cn([C@@H]4C[C@@H]4F)c3c2Cl)CC12CC2,9.37 ± 3.9,13.4 ± 6.8
Cc1nc(-c2ccc(C3N(C)c4ccc(F)cc4C(=O)N3c3ccccc3)s2)cs1 (stereo not given),3.69 ± 1.5,6.47 ± 4.9
NC(=O)c1nccn([C@@H]2O[C@H](CO)[C@@H](O)[C@H]2O)c1=O,6.9 ± 2.3,10.3 ± 7.2
O=c1nc(N2CCN(CC3CCCCC3)CC2)sc2c([N+](=O)[O-])cc(C(F)(F)F)cc12,4.77 ± 2.5,9.3 ± 5.1
CSC[C@H]1CN(Cc2c[nH]c3c(N)ncnc23)C[C@@H]1O,8.02 ± 2.9,15.3 ± 10
Cc1ncc([N+](=O)[O-])n1CC(O)CN1CCOCC1 (stereo not given),9.17 ± 4.5,12.3 ± 8.3
C=CCN(C(=O)OCc1ccc([N+](=O)[O-])cc1)C1CCN(CC[C@](C)(CN(C)S(=O)(=O)c2ccccc2)c2ccccc2)CC1,3.88 ± 1.4,5.72 ± 2.3
O=C(Nc1nnc(-c2ccc(Cl)cc2)o1)c1nc2ccccc2s1,8.93 ± 4.2,6.47 ± 3.5
NC(=O)c1ccc(I)c([N+](=O)[O-])c1,1.54 ± 0.63,10 ± 2.6
O=C(/C(=C/c1ccc(Cl)cc1Cl)n1ccnc1)c1ccc(Cl)cc1,24.5 ± 2.2,89.8 ± 17
Cc1cc(C)n2nc(C(=O)NS(=O)(=O)c3c(C)cccc3OC(F)(F)F)nc2n1,9.33 ± 0.97,5.89 ± 3.9
